Compound activity: PubChem, National Center for Advancing Translational Sciences (NCATS)
HT1080-NT tox = kills 2HG-producing HT-1080-NT fibrosarcoma cells; Potency, µM (highest dose often 46.1 µM), hits mostly cytotoxic; HT-1080-NT fibrosarcoma viability, CellTiter-Glo ATP luminescence, 48 h; AID 686970; 360,000 compounds, 1.6% hits;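 further: NT is the 2HG producing partner of a matched IDH1 knockdown line; nearly all actives have a fitted effect of over 55% in size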
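Toxicity toward the 2HG-producing NT line was scored as %Activity, normalised to DMSO and no-cell wells, from CellTiter-Glo luminescence after 48 hours' treatment.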
IL-1B inflam inh = inhibitors of inflammasome signaling (IL-1 beta secretion); THP-1 LPS/ATP IL-1B secretion, AlphaLISA, 16 h; active compounds read low; activity change, % at 57.5 µM; 360,000 compounds, 4.7% hits; in the data active means activity change below about -50%; inconclusive means mostly about -30% to -49%
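THP-1 cells pretreated 1 hr with compounds (up to 57.5 uM final), then stimulated with LPS (250 ng/mL final) plus ATP (1.25 mM final); secreted IL-1B measured by AlphaLISA after 16 hr, decreased signal indicating inhibition.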
TDP1 cell CPT = growth inhibition of DT40 Tdp1-/-;hTDP1 cells with camptothecin (screen for TDP1 inhibitors); chicken DT40 Tdp1-/-;hTDP1 cells + 20 nM CPT, ATP luminescence, 48 h; Potency, µM (doses to about 46.2 µM), actives largely listed as inhibitors; 420,000 compounds, 12% hits; AID 686979; further: nearly all actives have a fitted effect of over 55% in size
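Chicken DT40 Tdp1-/- cells complemented with human TDP1, 400 cells/well, exposed to compounds plus 20 nM camptothecin for at least 48 h at 37 C; viability read as ATP content by CellTiter-Glo luminescence.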
HT1080 IDH1KD tx = kills HT-1080 cells with IDH1 knockdown; HT-1080 IDH1 knockdown viability, ATP luminescence, 48 h; Potency, µM (doses to about 46.1 µM), usual class: cytotoxic; 360,000 compounds, 2% hits
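% activity derives from luminescence (CellTiter-Glo), normalised to DMSO and no-cell wells. HT-1080-IDH1KD cells, 750/well, had 48 h compound exposure at 37 °C.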
DT40 TDP1 no CPT = qHTS for Inhibitors of human tyrosyl-DNA phosphodiesterase 1 (TDP1): qHTS in cells in absence of CPT; DT40 Tdp1-/- hTDP1 cells, no CPT, ATP luminescence, 48 h; Potency, µM (titrated, usually from 46.2 µM), usual class: inhibitors; 420,000 compounds, 15% hits; AID 686978, 2013; further: nearly all actives have a fitted effect of over 55% in size
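Growth of hTDP1-complemented DT40 Tdp1-knockout cells is measured by ATP luminescence after at least 48 hr compound exposure at 37 °C, with DMSO substituting for the 20 nM CPT used in the parallel screen.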
Numbers stand for hits; . = inactive; ? = inconclusive; / = not tested or not shown. In the library only some 19% were active in any assay of this set; here they are far more common. Unless noted, the call rests on the fitted dose curve; in most records, active means well fitted curve in the direction sought with a large enough effect; inconclusive means small, poorly fitted or top-dose-only effect, or another doubt; inactive means no such curve, though single readings can be large; an effect the other way counts as inactive or inconclusive.

SMILES	HT1080-NT tox	IL-1B inflam inh	TDP1 cell CPT	HT1080 IDH1KD tx	DT40 TDP1 no CPT
Cc1ccc(NC(=O)C2CCCN(C(=O)Nc3ccc(F)cc3)C2)cc1 (stereo not given)	.	.	.	.	?
COc1ccc(Cl)cc1NC(=S)Nc1cccnc1	.	.	.	.	.
O=C(/C=C/c1ccc(Cl)cc1Cl)NCCSCc1ccccc1	.	-96	.	.	.
Cc1ccc2cc(CCNC(=O)c3cccc([N+](=O)[O-])c3)c(=O)[nH]c2c1	.	.	21µM	.	21µM
Cc1cc(C(=O)Nc2c(F)cc(F)cc2Br)cs1	.	.	?	.	.
CC(C)C[C@@H]1COc2cccc(N3CCN(Cc4ccccc4F)CC3)c2S(=O)(=O)N1	.	.	?	.	?
Cc1ccc(S(=O)(=O)Nc2ccc(O)c3ccccc23)c(C)c1	29µM	-81	3.7µM	?	5.2µM
O=C(CSc1nc(-c2cccc(F)c2)[nH]c1-c1ccccc1)Nc1ccc2c(c1)OCCO2	/	/	15µM	/	12µM
COc1ccc(CC(O)COS(N)(=O)=O)cc1 (stereo not given)	.	.	.	.	.
NC(=S)n1[nH]c(-c2ccc([N+](=O)[O-])cc2)c(N=Nc2ccc(Cl)cc2)c1=O	2.6µM	-92	?	4.1µM	?
CC1=C(C(=O)OC2CCCCC2)C(c2ccc(F)cc2)NC(=O)N1 (stereo not given)	.	-53	.	.	?
CN(C)C1=NCCN1CC1CCCCC1	.	.	.	.	.
COc1ccccc1C(=O)NCCNc1ccc([N+](=O)[O-])cc1Cl	.	.	?	.	.
CC1=C(C(=O)OCC2CCCO2)C(c2ccc(Cl)c(Cl)c2)NC(=O)N1 (stereo not given)	.	-50	?	.	?
O=C(Nc1ccc(Br)cc1F)c1cc2nc(-c3ccco3)cc(C(F)(F)Cl)n2n1	/	/	.	/	.
C#CCOCCOCCOCCNc1nc(N2CCN(C(=O)CCCCCCCCCCNC(=O)[C@H](CCCCN)n3cc(CCO)nn3)CC2)nc(N2CCN(C(=O)CCCCCCCCCCNC(=O)[C@H](CCCCN)n3cc(CCO)nn3)CC2)n1	.	-54.8	?	.	?
CNc1nc(SC)nc2ccccc12	.	.	.	.	?
O=c1c(N=Nc2ccc(O)cc2)c(-c2ccccc2)[nH]n1-c1ccc([N+](=O)[O-])cc1	.	.	?	.	16µM
C=C1C(=O)[C@]23C[C@H]1CC[C@H]2[C@]1(C)[C@@H](O)CC[C@@](C)(C(=O)O)[C@H]1C[C@@H]3O	?	-75	2.3µM	?	2.9µM
COc1ccc(-c2noc(Cc3ccc(Cl)cc3)n2)cc1OC	.	.	10µM	.	?
CCc1nnc(NC(=O)CN2CCCC(C)C2)s1 (stereo not given)	.	.	.	.	.
Cc1ccsc1/C=N/NC(=O)c1ccccn1	.	.	?	.	?
O=C(COc1ccc2c(c1)OCO2)Nc1ccccc1C(F)(F)F	.	.	.	.	.
COc1ccccc1N1CCN(C(=O)c2cn(C)c3ccc(S(=O)(=O)N(C)C4CCCCC4)cc3c2=O)CC1	/	/	.	/	?
COc1ccccc1N1CCN(S(=O)(=O)c2c(C)sc3ncn(CC(=O)NCCN(C)C)c(=O)c23)CC1	.	.	.	.	.
SMILES	HT1080-NT tox	IL-1B inflam inh	TDP1 cell CPT	HT1080 IDH1KD tx	DT40 TDP1 no CPT
CC(=O)N1CCC2(CC1)C/C(=N\NC(=S)Nc1ccccc1F)c1cc(O)ccc1O2	?	-76	.	?	.
CCCN1CCN(CC(O)COC(c2ccc(OC)cc2)c2ccc(OC)cc2)CC1 (stereo not given)	.	.	.	.	.
CC1(C(=O)NS(=O)(=O)c2cccc(C#N)c2)CCN1C(=O)c1ccccc1CCc1ccccc1 (stereo not given)	.	.	.	.	.
Cc1ccc(-c2onc(C)c2C)cc1S(=O)(=O)N1CCOc2ccccc21	?	?	18µM	?	21µM
Oc1ccc(Nc2ccc3ccccc3c2)cc1	.	?	18µM	?	23µM
Cc1cc(Cl)ccc1OCC(=O)N1CCC(c2nc3ccccc3o2)CC1	/	/	?	/	16µM
Cc1nn(-c2ccccc2)c(C)c1NC(=O)COc1ccc2ccccc2c1	.	.	16µM	?	18µM
Cc1ccc(N2CCN(C(=O)c3cc(-c4ccc(F)cc4)[nH]c3C)CC2C)cc1 (stereo not given)	23µM	-59	?	18µM	21µM
CN(c1ccc(Br)cc1)S(=O)(=O)c1ccc2[nH]cc(C(=O)NCCN3CCOCC3)c(=O)c2c1	.	.	.	.	.
CC(OC(=O)CC1CCCC1)C(=O)Nc1ccc(S(N)(=O)=O)cc1 (stereo not given)	.	.	.	.	.
Cn1cccc1C(C#N)c1cccc(F)c1C#N (stereo not given)	.	.	?	.	18.4µM
O=C(N/N=C/C(Cl)=C\c1ccccc1)c1cnccn1	.	-82	18µM	.	21µM
Fc1ccccc1OCCSc1nnnn1-c1ccccc1	.	.	.	.	.
CCCCOc1ccc(C(=O)CCN2CCCCC2)cc1	?	.	8.2µM	18.4µM	6.51µM
CCOc1cc(C2C(C(=O)Nc3ccccc3)=C(C)Nc3ncnn32)cc(Br)c1O (stereo not given)	/	/	.	/	.
CCCCSc1ncnc2c1ncn2C1CCCCO1 (stereo not given)	.	.	.	.	?
O=C(NNC(=O)c1oc2ccccc2c1-n1cccc1)c1ccco1	.	.	.	.	.
c1ccc(Cc2nnc(Sc3ccccc3)c3ccccc23)cc1	?	-68	?	11µM	?
O=c1c(-c2cccs2)nc2cncnc2n1C1CC1	/	/	.	/	.
COc1ccc(OC)c(NC(=O)C2(C)CCN2C(=O)C2(c3ccc(Cl)cc3)CCC2)c1 (stereo not given)	.	.	?	?	?
O=C(CSc1nnc(CNc2ccc(F)cc2)o1)N1c2ccccc2Sc2ccccc21	.	?	21µM	?	26µM
NC(=O)c1cnccc1C=Cc1ccccc1	.	.	.	.	.
CCN(CC)S(=O)(=O)c1ccc2[nH]cc(C(=O)NCCC3=CCCCC3)c(=O)c2c1	?	?	10µM	23µM	18µM
CC1(C)SC(=S)N(/N=C/c2ccc(O)cc2)C1N(O)C(=O)Nc1ccc([N+](=O)[O-])cc1 (stereo not given)	?	.	23.1µM	?	?
COc1ccccc1-c1nnc(C2CCN(S(=O)(=O)c3ccc([N+](=O)[O-])cc3)CC2)o1	.	.	?	.	?
O=C(CN1C(=O)C2C3C=CC(C4CC34)C2C1=O)Nc1cccc2ncccc12 (stereo not given)	.	.	21µM	.	.
O=S(=O)(c1ccc(NC(=S)N/N=C/c2ccc(O)c(O)c2)cc1)N1CCOCC1	.	.	.	.	.
